# Assay results published in PubChem BioAssay (NCATS).
# “And” between values parts separate entries of the source, which are not always exact repeats. Equal values may be shown once. Results filed as inconclusive are left out. Entries that show only a call come without a potency. Where a structure was tested more than once in an assay, its records may differ in their call. The source made the active and inactive calls. Calls come from the whole dose curve; as a rule, active = well fitted curve in the direction sought with a large enough effect; inconclusive = small, poorly fitted or top-dose-only effect, or another doubt; inactive = no such curve, though single readings can be large; an effect the other way counts as inactive or inconclusive.
# How the values were obtained:
# [1] = molecular target: Cytochrome P450 2C9 (Homo sapiens) (UniProt P11712); experiment: qHTS Assay for Inhibitors and Substrates of Cytochrome P450 2C9 (AID 883); note: nearly all actives have a fitted effect of over 60% in size; note: potency is the fitted concentration of half-maximal effect
# Chain of Cytochrome P450 2C9 (Homo sapiens) (P11712 whole entry, looked up): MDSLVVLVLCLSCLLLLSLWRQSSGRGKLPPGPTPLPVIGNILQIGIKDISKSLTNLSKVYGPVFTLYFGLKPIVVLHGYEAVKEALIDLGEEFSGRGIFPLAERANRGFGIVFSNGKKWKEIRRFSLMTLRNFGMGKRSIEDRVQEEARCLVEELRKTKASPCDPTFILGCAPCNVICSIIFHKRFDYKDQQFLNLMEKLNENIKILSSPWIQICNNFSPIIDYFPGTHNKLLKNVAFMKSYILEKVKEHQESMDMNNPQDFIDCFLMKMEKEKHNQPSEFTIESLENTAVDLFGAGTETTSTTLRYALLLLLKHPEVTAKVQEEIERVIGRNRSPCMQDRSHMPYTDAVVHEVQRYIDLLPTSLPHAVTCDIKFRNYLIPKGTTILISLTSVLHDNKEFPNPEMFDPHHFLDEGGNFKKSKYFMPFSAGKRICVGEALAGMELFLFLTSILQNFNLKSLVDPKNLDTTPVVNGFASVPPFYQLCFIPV
# How it was run: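 Signal: luciferase luminescence reporting luciferin produced by CYP2C9. Conditions: 10nM enzyme, Luciferin-H 100uM at KM, 25mM KPO4, 37C, 60 min NADPH-driven reaction. Reference: 57uM sulphaphenazole as 100% inhibition.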
# [2] = molecular target: Cytochrome P450 3A4 (Homo sapiens) (UniProt P08684); experiment: qHTS Assay for Inhibitors and Substrates of Cytochrome P450 3A4 (AID 884); note: nearly all actives have a fitted effect of over 50% in size; note: potency is the fitted concentration of half-maximal effect
# Chain of Cytochrome P450 3A4 (Homo sapiens) (P08684 whole entry, looked up): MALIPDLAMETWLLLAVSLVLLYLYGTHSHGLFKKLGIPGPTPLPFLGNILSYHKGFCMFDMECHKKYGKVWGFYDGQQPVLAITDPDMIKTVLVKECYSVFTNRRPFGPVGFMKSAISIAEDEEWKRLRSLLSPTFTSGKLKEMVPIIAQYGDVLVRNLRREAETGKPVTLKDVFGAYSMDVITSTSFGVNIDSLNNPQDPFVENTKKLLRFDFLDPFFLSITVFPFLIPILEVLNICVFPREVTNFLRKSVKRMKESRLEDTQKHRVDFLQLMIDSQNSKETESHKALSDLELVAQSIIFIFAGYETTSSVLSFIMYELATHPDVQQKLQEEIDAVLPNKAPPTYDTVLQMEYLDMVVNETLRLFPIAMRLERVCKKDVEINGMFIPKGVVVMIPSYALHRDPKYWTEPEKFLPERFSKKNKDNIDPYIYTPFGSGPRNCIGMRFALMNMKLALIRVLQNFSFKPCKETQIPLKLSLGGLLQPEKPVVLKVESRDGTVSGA
# How it was run: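 Luminescent readout of luciferin produced by CYP3A4 (20 nM) dealkylation of Luciferin-PPXE, 25 uM (its KM). NADPH-driven reaction ran 60 min at RT after 10 min compound preincubation; data scaled to 57 uM ketoconazole as 100% inhibition.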
# [3] = molecular target: Rap guanine nucleotide exchange factor 3 (Homo sapiens) (UniProt O95398); experiment: Confirmatory qHTS for antagonist of cAMP-regulated guanine nucleotide exchange factor 3 (EPAC1) (AID 1645880); note: nearly all actives have a fitted effect of over 55% in size; note: potency is the fitted concentration of half-maximal effect
# Chain of Rap guanine nucleotide exchange factor 3 (Homo sapiens) (O95398 whole entry, looked up): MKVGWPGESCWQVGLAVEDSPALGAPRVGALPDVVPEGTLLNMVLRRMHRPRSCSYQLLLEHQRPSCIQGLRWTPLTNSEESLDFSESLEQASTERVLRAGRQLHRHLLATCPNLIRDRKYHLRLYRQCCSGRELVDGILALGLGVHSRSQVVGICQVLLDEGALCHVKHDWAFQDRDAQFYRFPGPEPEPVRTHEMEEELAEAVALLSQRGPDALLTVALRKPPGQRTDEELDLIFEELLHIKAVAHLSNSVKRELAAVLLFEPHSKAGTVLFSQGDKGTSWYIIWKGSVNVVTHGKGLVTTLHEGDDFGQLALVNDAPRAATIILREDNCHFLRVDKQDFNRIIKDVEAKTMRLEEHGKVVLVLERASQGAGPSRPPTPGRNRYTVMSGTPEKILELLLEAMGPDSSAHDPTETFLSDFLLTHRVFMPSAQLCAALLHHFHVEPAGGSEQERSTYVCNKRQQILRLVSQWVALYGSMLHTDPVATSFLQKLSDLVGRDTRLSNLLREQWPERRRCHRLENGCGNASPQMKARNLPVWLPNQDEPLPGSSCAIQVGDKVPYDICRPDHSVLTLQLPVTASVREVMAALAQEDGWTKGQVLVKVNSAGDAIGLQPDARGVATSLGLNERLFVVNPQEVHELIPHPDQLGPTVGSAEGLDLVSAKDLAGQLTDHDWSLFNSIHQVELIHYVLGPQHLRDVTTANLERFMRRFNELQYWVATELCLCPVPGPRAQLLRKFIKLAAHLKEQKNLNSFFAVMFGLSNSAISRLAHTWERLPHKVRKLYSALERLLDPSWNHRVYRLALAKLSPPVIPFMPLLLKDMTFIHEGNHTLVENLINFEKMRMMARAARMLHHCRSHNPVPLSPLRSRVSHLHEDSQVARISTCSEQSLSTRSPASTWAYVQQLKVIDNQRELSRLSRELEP
# How it was run: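 Released BODIPY-GDP fluoresces less than Rap1-bound BODIPY-GDP; the signal is followed at 480/540 nm at 5-min intervals over 30 min, after 5 min at room temperature. Reactions contain 100 nM EPAC1, 250 nM RAP1B-BODIPY-GDP and 50 uM GDP; results are normalized to ATA and DMSO.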
# [4] = molecular target: Rap guanine nucleotide exchange factor 3 (Homo sapiens) (UniProt O95398); experiment: Confirmatory qHTS for agonist of cAMP-regulated guanine nucleotide exchange factor 3 (EPAC1) (AID 1645881);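 note: EPAC1 catalysed release of BODIPY-GDP from Rap1B seen as fluorescence loss; nearly all actives have a fitted effect of over 75% in size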
# [5] = molecular target: Rap guanine nucleotide exchange factor 4 (Homo sapiens) (UniProt Q8WZA2); experiment: Confirmatory qHTS for agonist of cAMP-regulated guanine nucleotide exchange factor 4 (EPAC2) (AID 1645884);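 note: nucleotide exchange releases bodipy-GDP from Rap1 and this lowers its fluorescence; nearly all actives have a fitted effect of over 65% in size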
# Chain of Rap guanine nucleotide exchange factor 4 (Homo sapiens) (Q8WZA2 whole entry, looked up, the tested form may be a part): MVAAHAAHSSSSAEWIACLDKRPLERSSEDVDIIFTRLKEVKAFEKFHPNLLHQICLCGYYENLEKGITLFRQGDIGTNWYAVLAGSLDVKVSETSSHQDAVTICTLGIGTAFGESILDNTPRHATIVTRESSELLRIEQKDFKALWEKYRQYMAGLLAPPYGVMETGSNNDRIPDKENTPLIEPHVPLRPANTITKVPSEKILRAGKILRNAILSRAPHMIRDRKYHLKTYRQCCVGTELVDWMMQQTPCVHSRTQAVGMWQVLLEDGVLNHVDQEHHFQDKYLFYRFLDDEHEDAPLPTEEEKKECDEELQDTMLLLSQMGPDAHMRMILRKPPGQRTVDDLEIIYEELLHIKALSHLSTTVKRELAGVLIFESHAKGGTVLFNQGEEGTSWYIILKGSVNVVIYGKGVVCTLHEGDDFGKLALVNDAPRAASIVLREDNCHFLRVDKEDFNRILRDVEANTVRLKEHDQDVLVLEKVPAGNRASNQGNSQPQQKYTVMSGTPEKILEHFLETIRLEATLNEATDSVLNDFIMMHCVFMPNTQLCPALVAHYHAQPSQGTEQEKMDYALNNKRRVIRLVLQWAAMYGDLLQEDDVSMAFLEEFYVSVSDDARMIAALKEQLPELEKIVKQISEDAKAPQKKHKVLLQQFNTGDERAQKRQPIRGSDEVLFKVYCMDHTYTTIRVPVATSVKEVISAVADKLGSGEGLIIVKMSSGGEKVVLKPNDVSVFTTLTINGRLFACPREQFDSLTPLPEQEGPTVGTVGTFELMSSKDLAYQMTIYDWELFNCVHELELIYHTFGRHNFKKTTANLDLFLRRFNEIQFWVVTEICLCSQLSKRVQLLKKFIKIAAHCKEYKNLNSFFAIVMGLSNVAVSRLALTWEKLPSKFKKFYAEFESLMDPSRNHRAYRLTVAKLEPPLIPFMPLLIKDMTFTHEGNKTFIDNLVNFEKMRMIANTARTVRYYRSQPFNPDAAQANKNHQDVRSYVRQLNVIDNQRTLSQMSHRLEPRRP
# [6] = Confirmation and Secondary Assay for Modulators of Hemoglobin Beta Chain Splicing at IVS2 654 locus (AID 910);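 note: HeLa cells stably carrying EGFP split by mutant beta-globin IVS2-654 intron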
# How it was run: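 HeLa cells stably expressing EGFP interrupted by β-globin IVS2-654 intron, seeded overnight in Opti-MEM/2% FCS, then treated 2 days at 37 °C. Restored splicing read as total peak GFP intensity per well by laser scanning cytometry (488 nm excitation, 500–520 nm emission); 500 nM antisense PNA as control.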
# [7] = Confirmation and Secondary Assay for Modulators of Hemoglobin Beta Chain Splicing at IVS2 705 locus (AID 930);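 note: HeLa cells stably expressing the EGFP-705 splicing reporter; GFP fluorescence per well restored by corrected splicing of the IVS2-705 intron in EGFP; series mostly up to about 46 µM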
# How it was run: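 Per-well GFP, captured at 1 x 8 µm resolution with 488 nm excitation, served as the read-out for HeLa EGFP-705 cells incubated 2 days with test compound versus DMSO.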
# [8] = molecular target: Rap guanine nucleotide exchange factor 4 (Homo sapiens) (UniProt Q8WZA2); experiment: Confirmatory qHTS for antagonist of cAMP-regulated guanine nucleotide exchange factor 4 (EPAC2) (AID 1645885); note: nearly all actives have a fitted effect of over 25% in size; note: potency is the fitted concentration of half-maximal effect
# [9] = Primary qHTS for inhibitors of nuclear receptor binding SET domain protein 2 (NSD2) in an isogenic RCH-ACV NSD2 p.E1099K mutant (9B) (AID 1645876); note: nearly all actives have a fitted effect of over 70% in size; note: potency is the fitted concentration of half-maximal effect
# [10] = Primary qHTS for inhibitors of nuclear receptor binding SET domain protein 2 (NSD2) in an RCH-ACV wild type WT cells (2C) (AID 1645877); note: nearly all actives have a fitted effect of over 70% in size; note: potency is the fitted concentration of half-maximal effect
# [11] = molecular target: Glutathione peroxidase 1 (Homo sapiens) (UniProt P07203); experiment: Primary qHTS Assay for Inhibitors of Recombinant Selenoprotein Glutathione Peroxidase 1 (GPX1) (AID 1845191); note: nearly all actives have a fitted effect of over 65% in size
# Chain of Glutathione peroxidase 1 (Homo sapiens) (P07203 whole entry, looked up): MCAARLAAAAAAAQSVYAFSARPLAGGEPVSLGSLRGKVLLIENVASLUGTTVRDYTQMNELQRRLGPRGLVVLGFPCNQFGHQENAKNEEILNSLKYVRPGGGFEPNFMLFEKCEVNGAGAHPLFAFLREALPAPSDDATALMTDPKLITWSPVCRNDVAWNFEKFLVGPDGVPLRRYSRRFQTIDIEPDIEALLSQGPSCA
# How it was run: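 GR-coupled readout: NADPH consumption tracked by fluorescence, ex 340/em 450 nm, at t=0 and after 15 min at RT. Final mix 10 nM GPX1, 1 mM GSH, 0.5 mM CHP, 0.5 mM NADPH, 100 nM GR, 0.01% BSA, following 30 min enzyme–compound preincubation.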
# [12] = molecular target: Muscarinic acetylcholine receptor M1 (Rattus norvegicus) (UniProt P08482); experiment: qHTS Assay for Antagonists of Acetylcholine Muscarinic M1 Receptor: Measurement of IP-One Response (AID 944); note: nearly all actives have a fitted effect of over 75% in size
# Chain of Muscarinic acetylcholine receptor M1 (Rattus norvegicus) (P08482 whole entry, looked up): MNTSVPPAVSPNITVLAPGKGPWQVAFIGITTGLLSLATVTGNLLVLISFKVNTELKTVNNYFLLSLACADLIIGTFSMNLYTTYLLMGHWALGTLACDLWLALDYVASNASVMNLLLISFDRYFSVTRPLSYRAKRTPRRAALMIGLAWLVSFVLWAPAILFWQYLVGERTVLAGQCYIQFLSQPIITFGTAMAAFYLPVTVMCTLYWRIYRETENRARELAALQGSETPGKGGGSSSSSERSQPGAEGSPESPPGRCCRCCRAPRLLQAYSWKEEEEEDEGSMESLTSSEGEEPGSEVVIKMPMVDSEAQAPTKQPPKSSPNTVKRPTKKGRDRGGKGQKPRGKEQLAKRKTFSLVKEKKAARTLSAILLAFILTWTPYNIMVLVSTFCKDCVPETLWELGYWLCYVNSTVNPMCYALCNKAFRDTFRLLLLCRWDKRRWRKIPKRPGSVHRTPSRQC
# How it was run: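 Read-out: HTRF competition between d2-IP1 and Eu-cryptate anti-IP1 antibody, emission 620 and 665 nm. Stimulus was carbachol, EC80 (200 nM), for 30 min in M1-CHO cells (rat receptor), after 10 min compound pre-treatment.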
# [13] = molecular target: Cytochrome P450 2D6 (Homo sapiens) (UniProt P10635); experiment: qHTS Assay for Inhibitors and Substrates of Cytochrome P450 2D6 (AID 891); note: nearly all actives have a fitted effect of over 60% in size; note: potency is the fitted concentration of half-maximal effect
# Chain of Cytochrome P450 2D6 (Homo sapiens) (P10635 whole entry, looked up): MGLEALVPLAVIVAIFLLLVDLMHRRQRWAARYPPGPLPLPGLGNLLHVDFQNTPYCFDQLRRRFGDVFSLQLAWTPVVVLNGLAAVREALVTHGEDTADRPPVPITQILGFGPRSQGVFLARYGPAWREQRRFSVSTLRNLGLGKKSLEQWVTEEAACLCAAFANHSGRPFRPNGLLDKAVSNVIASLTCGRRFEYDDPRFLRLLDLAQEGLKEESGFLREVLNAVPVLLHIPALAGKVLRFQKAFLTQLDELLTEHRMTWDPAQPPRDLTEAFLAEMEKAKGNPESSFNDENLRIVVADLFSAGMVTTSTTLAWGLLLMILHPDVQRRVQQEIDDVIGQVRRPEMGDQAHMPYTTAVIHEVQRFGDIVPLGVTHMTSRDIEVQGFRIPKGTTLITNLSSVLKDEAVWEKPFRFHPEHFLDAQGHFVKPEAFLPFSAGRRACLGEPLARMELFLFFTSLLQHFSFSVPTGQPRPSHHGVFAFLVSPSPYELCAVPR
# How it was run: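 Luminescent read-out of luciferin formed by 5 nM human CYP2D6 demethylating 30 uM Luciferin-ME EGE (Km level) over 60 min at room temperature after NADPH regeneration addition. Data normalized to full inhibition by 1.43 uM quinidine.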
# [14] = molecular target: Muscarinic acetylcholine receptor M1 (Rattus norvegicus) (UniProt P08482); experiment: qHTS Assay for Antagonists of Acetylcholine Muscarinic M1 Receptor: Kinetic Measurement of Intracellular Calcium Response (AID 943); note: nearly all actives have a fitted effect of over 75% in size; note: potency is the fitted concentration of half-maximal effect
# How it was run: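 Read-out: peak over basal Fluo-4 fluorescence, kinetic at 1 Hz for 4 min after EC80 carbachol (100 nM final). Rat M1-CHO cells, dye loaded 1 h at 37C, compound added 10 min before agonist.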
# [15] = molecular target: DNA repair nuclease/redox regulator APEX1 (Homo sapiens) (UniProt P27695); experiment: qHTS Validation Assay for Inhibitors of the Human Apurinic/apyrimidinic Endonuclease 1 (APE1) (AID 1705;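 note: TAMRA fluorescence gain over two minutes as APE1 cuts a quenched THF abasic duplex; series mostly up to about 57 µM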)
# Chain of DNA repair nuclease/redox regulator APEX1 (Homo sapiens) (P27695 whole entry, looked up): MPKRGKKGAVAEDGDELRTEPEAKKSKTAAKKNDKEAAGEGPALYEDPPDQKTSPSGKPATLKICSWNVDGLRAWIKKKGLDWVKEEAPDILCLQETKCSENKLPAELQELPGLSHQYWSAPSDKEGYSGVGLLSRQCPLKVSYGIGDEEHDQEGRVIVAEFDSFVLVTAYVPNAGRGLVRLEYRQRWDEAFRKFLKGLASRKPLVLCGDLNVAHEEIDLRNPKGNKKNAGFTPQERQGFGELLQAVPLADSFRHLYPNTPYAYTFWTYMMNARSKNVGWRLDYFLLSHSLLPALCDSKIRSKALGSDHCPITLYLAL
# How it was run: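 Read-out: TAMRA fluorescence (525 nm ex, 598 nm em) from cleavage of a quenched THF abasic-site duplex, 50 nM final; activity taken as intensity change between third and first of three reads 60 s apart.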
# [16] = Counterscreen for APE1 Inhibitors: Fluorescent Dye Displacement Validation Assay (AID 1707)
# How it was run: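 Counterscreen flags promiscuous DNA binders: compounds displacing ThO from duplex DNA (abasic THF site, 50 nM) reduce 540 nm emission (480 nm excitation). ThO 250 nM final; Tris-HCl pH 7.5 with NaCl, MgCl2 and Tween-20.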
# [17] = qHTS for differential inhibitors of proliferation of Plasmodium falciparum line W2 (AID 1883); conditions: Potency: Plasmodium falciparum W2 proliferation inhibition;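 note: potency is the fitted concentration of half-maximal effect; parasites grown with compound for 72 h before lysis and staining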
# [18] = molecular target: ATP-dependent DNA helicase Q1 (Homo sapiens) (UniProt P46063); experiment: qHTS Validation Assay for Inhibitors of RecQ-Like Dna Helicase 1 (RECQ1) (AID 2353)
# How it was run: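 RECQ1T1 50 nM; forked duplex (20 bp + 30-nt ss tails) 200 nM, ATP 2 mM final; pH 8.0, 2 mM MgCl2, 2.5 ug/ml poly(dI-dC); 15 min compound preincubation; discontinuous kinetic read over 2 h at RT.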
# [19] = qHTS Assay for Identification of Small Molecule Agonists for Thrombopoietin (TPO) Signaling Pathway (AID 917)
# How it was run: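 Ba/F3 (mouse) + hTPO receptor + GpIIb-promoter luciferase; IL-3 withdrawn overnight; compound + 26 pM TPO (EC50), 24 hrs, 37 C, 5% CO2; Steadylite luminescence, 10 min RT.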
# [20] = qHTS Assay for Identification of Small Molecule Antagonists for Thrombopoietin (TPO) Signaling Pathway (AID 918); conditions: TPO-dependent cell signaling reporter, antagonist mode; note: potency is the fitted concentration of half-maximal effect; nearly all actives have a fitted effect of over 60% in size
# How it was run: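 Luminescence read-out: GPIIb-promoter luciferase in Ba/F3 cells carrying human TPO receptor. Compounds added with 26 pM TPO (EC50), 24 hrs, 37 C, 5% CO2; cells deprived of IL-3 overnight beforehand. Inhibition of signal scored.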
compound,measurement,setting,value
COc1cc(CNC(=O)CCCC/C=C\C(C)C)ccc1O,Potency,[1],2 µM (active) and 1.26 µM (active)
same,Potency,[2],3.98 µM (active)
same,Potency,[3],inactive
same,outcome,[4],inactive
same,outcome,[5],inactive
C[C@H]1C=C2C=C[C@H](C)[C@H](CC[C@@H]3C[C@@H](O)CC(=O)O3)[C@H]2[C@@H](OC(=O)[C@@H](C)CCO)C1,outcome,[4],inactive
same,outcome,[5],inactive
CCOC(=O)C1=C(C)NC(C)=C(C(=O)OC)[C@H]1c1cccc([N+](=O)[O-])c1,Potency,[1],1.58 µM (active) and 158 nM (active)
same,outcome,[6],inactive
same,outcome,[7],inactive
same,Potency,[3],inactive
same,outcome,[4],inactive
C[C@@]12C(=O)OC(=O)[C@@]1(C)[C@@H]1CC[C@@H]2O1,Potency,[3],inactive
same,outcome,[4],inactive
same,outcome,[5],inactive
same,Potency,[8],inactive
CCN(CC)CC1CCN(c2ncc3ncnc(Nc4ccc(F)c(Cl)c4)c3n2)CC1,Potency,[9],9.2 µM (active)
same,Potency,[10],16.4 µM (active)
same,Potency,[11],inactive
CCOC(=O)[C@@]12C[C@@H]1/C(=N/O)c1ccccc1O2,Potency,[12],inactive
same,Potency,[3],inactive
same,outcome,[4],inactive
same,outcome,[5],inactive
same,Potency,[8],inactive
CNC(=O)[C@H]1O[C@@H](n2cnc3c(NCc4cccc(I)c4)nc(Cl)nc32)[C@H](O)[C@@H]1O,Potency,[9],inactive
same,Potency,[10],inactive
CCCCC/C=C\C/C=C\C/C=C\C/C=C\CCCC(=O)O,outcome,[6],inactive
same,outcome,[7],inactive
same,Potency,[3],49.8 µM (active)
same,outcome,[4],inactive
same,outcome,[5],inactive
same,Potency,[8],44.1 µM (active)
CC(C)(C)n1nc(-c2ccc(Cl)cc2)c2c(N)ncnc21,Potency,[9],8.2 µM (active)
same,Potency,[10],16.4 µM (active)
COC(=O)C1=C(C)NC(C)=C([N+](=O)[O-])[C@H]1c1ccccc1C(F)(F)F,Potency,[1],15.8 µM (active) and 2 µM (active)
same,Potency,[2],12.6 µM (active)
same,Potency,[13],inactive
same,Potency,[14],inactive
same,Potency,[12],inactive
same,outcome,[4],inactive
same,outcome,[5],inactive
same,Potency,[8],39.3 µM (active)
C[C@@H](/C=C\c1cccc(Oc2ccc(F)cc2)c1)N(O)C(N)=O,Potency,[2],1.26 µM (active)
same,Potency,[14],inactive
same,Potency,[12],inactive
same,Potency,[3],inactive
same,outcome,[4],inactive
same,Potency,[8],44.1 µM (active)
COc1ccc2[nH]c(-c3ccccc3)c(CCNC(C)=O)c2c1,Potency,[3],inactive
same,outcome,[4],inactive
same,outcome,[5],inactive
same,Potency,[8],inactive
COc1ccc2c(c1)c(CC(=O)N1CCOCC1)c(C)n2C(=O)c1ccc(Cl)cc1,Potency,[1],39.8 µM (active)
same,Potency,[2],5.01 µM (active)
same,Potency,[13],inactive
same,Potency,[12],inactive
same,Potency,[15],inactive
same,Potency,[16],inactive
same,Potency,[17],12.6 µM (active)
same,Potency,[18],inactive
CSc1nc(N)c2ncn([C@H]3O[C@H](COP(=O)(O)OP(=O)(O)OP(=O)(O)O)[C@@H](O)[C@@H]3O)c2n1,Potency,[1],inactive
same,Potency,[2],inactive
same,Potency,[13],inactive
N#CC(=C(/N)Sc1ccccc1N)/C(C#N)=C(/N)Sc1ccccc1N,Potency,[1],inactive
same,Potency,[2],316 nM (active) and 3.16 µM (active)
same,Potency,[14],inactive
same,Potency,[10],14.6 µM (active)
Cc1cccc(/C=C\c2ccccc2)n1,Potency,[1],inactive and 3.98 µM (active)
CC#CCOC(=O)c1c(C)nc2sc3c(c2c1N)CC[C@@H](O)C3,Potency,[1],inactive
same,Potency,[2],3.16 µM (active)
same,Potency,[13],inactive
same,Potency,[19],inactive
same,Potency,[14],5.01 µM (active)
C=CCN1CCc2cc(O)c(O)cc2[C@H](c2ccccc2)C1,Potency,[13],398 nM (active)
same,Potency,[20],5.01 µM (active)
CCCCC#Cc1nc(NC)c2ncn([C@@H]3O[C@@H](CO)[C@H](O)[C@H]3O)c2n1,Potency,[1],0.631 µM (active)
CO[C@@]12C[C@@H](COC(=O)c3cncc(Br)c3)CN(C)[C@H]1Cc1cn(C)c3cccc2c13,Potency,[1],inactive
same,Potency,[13],39.8 nM (active) and 2.5 nM (active) and 20 nM (active)
CCCCOc1cc(C[C@@H]2CNC(=O)N2)ccc1OC,Potency,[1],inactive
same,outcome,[6],inactive
same,Potency,[19],inactive
same,outcome,[7],inactive
N[C@H](Cc1ccccc1)C(=O)O,Potency,[11],inactive
